Molecules are shown by their SMILES. About 14,000 (4.5%) of roughly 310,000 compounds showed an effect of 50% or more. The effect is printed as a negative number. The list comes from a sample in which strong results are over-represented; it also holds similar structures and randomly drawn compounds.

From PMC4336329 (PLoS ONE, 2015) come the findings set out here.
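Further: peak tail current of the secondary pulse compared with the same well before compound.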

Chain of human ether-à-go-go-related gene (hERG) potassium channel (Q12809 whole entry, looked up): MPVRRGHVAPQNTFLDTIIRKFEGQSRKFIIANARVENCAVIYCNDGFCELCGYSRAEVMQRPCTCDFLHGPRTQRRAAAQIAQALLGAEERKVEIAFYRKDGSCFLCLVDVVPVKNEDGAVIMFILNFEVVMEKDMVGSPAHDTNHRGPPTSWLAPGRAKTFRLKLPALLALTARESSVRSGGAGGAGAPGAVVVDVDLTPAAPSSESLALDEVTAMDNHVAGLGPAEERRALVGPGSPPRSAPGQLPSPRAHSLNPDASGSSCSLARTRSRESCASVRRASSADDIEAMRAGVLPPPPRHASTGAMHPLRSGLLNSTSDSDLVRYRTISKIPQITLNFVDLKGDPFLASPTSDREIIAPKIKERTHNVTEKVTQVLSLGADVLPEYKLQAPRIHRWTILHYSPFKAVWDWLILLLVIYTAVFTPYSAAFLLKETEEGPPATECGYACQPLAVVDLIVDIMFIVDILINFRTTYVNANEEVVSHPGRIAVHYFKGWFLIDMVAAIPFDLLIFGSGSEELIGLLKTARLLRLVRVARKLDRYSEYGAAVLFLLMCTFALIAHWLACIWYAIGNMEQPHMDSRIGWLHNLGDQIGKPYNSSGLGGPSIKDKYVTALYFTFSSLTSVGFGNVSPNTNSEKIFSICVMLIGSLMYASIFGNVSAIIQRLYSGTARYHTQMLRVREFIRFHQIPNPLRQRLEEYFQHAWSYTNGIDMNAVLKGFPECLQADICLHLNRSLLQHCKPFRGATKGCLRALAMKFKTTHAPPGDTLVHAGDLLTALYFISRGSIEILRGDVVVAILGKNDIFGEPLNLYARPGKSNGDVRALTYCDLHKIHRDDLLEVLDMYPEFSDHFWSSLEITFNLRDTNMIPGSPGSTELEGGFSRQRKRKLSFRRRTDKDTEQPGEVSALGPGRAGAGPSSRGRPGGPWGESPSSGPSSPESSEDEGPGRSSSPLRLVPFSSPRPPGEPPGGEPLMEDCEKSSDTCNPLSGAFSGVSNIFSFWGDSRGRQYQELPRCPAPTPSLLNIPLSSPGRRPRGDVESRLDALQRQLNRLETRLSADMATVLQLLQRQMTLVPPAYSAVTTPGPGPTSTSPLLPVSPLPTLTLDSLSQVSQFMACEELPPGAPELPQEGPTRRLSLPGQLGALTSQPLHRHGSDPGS

The experiment addresses human ether-à-go-go-related gene (hERG) potassium channel (human, UniProt Q12809). Kind of experiment: primary screen, population patch clamp on CHO cells stably expressing hERG; higher = less effect of the substance.
With `CCOc1ccc(N(C)S(=O)(=O)c2cc(-c3cc(C)no3)ccc2C(C)C)cc1`, the “hERG current change (%, negative = inhibition) at 10uM” value came out at 4.4%.
The result for `CC(C)=CCN1CCN(Cc2cccn2-c2ncccn2)CC1CCO` (stereo not drawn) reads -39.6%; that for `O=C(CN1C(=O)C2(OCCO2)c2ccccc21)c1ccc(F)cc1`, 2.09%.
Then `COc1ccc(-c2nnnn2C(C)C)cc1S(=O)(=O)Nc1ccccc1`, with -13.9%.
As to `COc1ccc(C2c3c(ccc4ccccc34)Oc3ncn4nc(Cc5ccccc5)nc4c32)cc1OC` (stereo not drawn), the “hERG current change (%, negative = inhibition) at 10uM” value was -7.49%.
On to `COC(=O)c1ccc(CSc2nnc3c(Cl)cc(Cl)cn23)o1`, for which the “hERG current change (%, negative = inhibition) at 10uM” value was 10.9%.
For the compound `O=[N+]([O-])c1ccccc1CNC1CCCc2ccccc21` (stereo not drawn), the “hERG current change (%, negative = inhibition) at 10uM” value stood at -5.95%.
Regarding `CN1CCN(c2nc3c(c(=O)[nH]c(=O)n3C)n2Cc2ccccc2)CC1`, the “hERG current change (%, negative = inhibition) at 10uM” value was -25.4%.
Then `CSc1ccccc1OCc1cc(C(=O)NCc2csc(C(C)C)n2)no1`, with -9.57%.
Then `CC1CCN(CCCNC(=O)COc2cc(=O)n(C)c3ccccc23)CC1`, with 8.58%; and `Cc1ccc(CNCC2CCCO2)o1` (stereo not drawn), with 7.37%.
The result for `NS(=O)(=O)c1cc(C(=O)O)cc(N2CCCC2)c1Oc1ccccc1` reads 0.0774%.
`Fc1ccccc1NC(=S)N(CCN1CCCCC1)Cc1ccco1`: the “hERG current change (%, negative = inhibition) at 10uM” value is given as -51.2%.
The result for `COc1ccc(C2/C=C\CN(C(=O)C3CCCCC3)CC(=O)N2Cc2ccc(F)cc2)cc1` (stereo not drawn) reads -10.1%; that for `CSc1cccc(NC(=O)/C=C/c2ccccc2)c1`, -7.06%.
Then `O=C(Nc1cc(C(F)(F)F)ccc1N1CCOCC1)c1ccco1`, with 6.93%; and `Cc1cc(C)c(NC(=O)CS)c(Cl)c1`, with 6.4%.
The result for `Cc1ccc(C)c2[nH]c(=O)c(CN(Cc3ccco3)C(=O)Nc3ccccc3)cc12` reads 1.89%.
On to `COc1ccc(N(CC(=O)Nc2cc(OC)c(OC)cc2C(=O)O)S(=O)(=O)c2c(C)noc2C)cc1`, for which the “hERG current change (%, negative = inhibition) at 10uM” value was determined as 15.9%.
The result for `CCOC(=O)Cn1c2c(c(=N)c3c1CCC3)CCCC2.Cl` reads 18.5%; that for `COc1ccc(CNC(=O)C2CCN(c3nn4c(=O)cc(C)nc4s3)CC2)cc1`, -4.51%; that for `CCc1cc2c(NCCN3CCCCC3)ncnc2s1.Cl`, -71.9%.
The result for `CCOCCCn1c(SCC(=O)N(C)C2CCS(=O)(=O)C2)nc2ccccc2c1=O` (stereo not drawn) reads -37.5%; that for `CN(CC(=O)NCc1ccccc1)Cc1cccc(F)c1.O=C(O)C(=O)O`, 9.59%; that for `Fc1ccccc1N1CCN(CCCc2ccccc2)CC1`, -64.7%.
For `O=C(Nc1ncccc1Cl)C(Sc1ccccc1)c1ccccc1` (stereo not drawn), the “hERG current change (%, negative = inhibition) at 10uM” value is 8.58%.
`Cc1ccccc1-c1nc(CN2CCN(C(=O)c3ccco3)CC2)c(C)o1`: the “hERG current change (%, negative = inhibition) at 10uM” value is -5.18%.
Consider `OC(CCc1ccncc1)COc1ccccc1` (stereo not drawn), for which the “hERG current change (%, negative = inhibition) at 10uM” value is 3.52%.
Then `COC(=O)c1ccc(/C=N/Nc2nc3ccccc3[nH]2)cc1`, with 11.4%; and `C/C=C/c1ccc(OCCN2C(=O)NC(C)(C)C2=O)c(OC)c1`, with 6.58%.
Take `CN1CCc2cc(Cl)c(O)cc2[C@@H](c2ccccc2)C1.Cl`: the “hERG current change (%, negative = inhibition) at 10uM” value was -56%.
As to `CC(C)(C)C(=O)NC1(C(F)(F)F)N=C2SCCN2C1=O` (stereo not drawn), the “hERG current change (%, negative = inhibition) at 10uM” value was -4.77%.
The result for `Cc1oc(-c2ccc(Cl)cc2)nc1CN1CCCC(C(=O)NCc2cccnc2)C1` (stereo not drawn) reads -60.8%; that for `CCn1c(CCNC(=O)c2ccc(OC)cc2)nnc1SCC(=O)Nc1ccccc1F`, -22.7%; that for `Cc1ccc(-c2nnc(N3CCN(C(=O)COc4ccccc4)CC3)c3ccccc23)cc1`, -52.1%.
Regarding `CCOc1ccccc1N(CC(=O)NC1CCCC1)C(=O)CCCC(=O)Nc1ccccn1`, the “hERG current change (%, negative = inhibition) at 10uM” value amounted to -8.6%.
Turning to `COc1ccc(OC)c(N(CC(=O)Nc2ccc3c(c2)OCCO3)S(C)(=O)=O)c1`, the “hERG current change (%, negative = inhibition) at 10uM” value is on record as 9.64%.
The result for `CCOc1cc(C(=S)N2CCCCC2)ccc1OCC(=O)NCc1ccccc1` reads -31.2%; that for `CC(C)(CO)NC(=O)C(Cc1ccccc1)N1C(=O)c2ccccc2C1=O` (stereo not drawn), 17%.
The result for `CN1CCN(CCCNC(=O)c2nnc(Cc3c(F)cccc3Cl)o2)CC1` reads -3.44%.
The result for `c1ccc(-c2cn(C[C@H]3CC[C@@H]([C@@H]4CC[C@H](Cn5cc(-c6ccccc6)nn5)O4)O3)nn2)cc1` reads -23.8%.
With `COCCCn1c(=N)c(C(=O)NCC2CCCO2)cc2c(=O)n3ccccc3nc21` (stereo not drawn), the “hERG current change (%, negative = inhibition) at 10uM” value is on record as -64.3%.
Then `CCOc1ccccc1N1CCN(C(=O)NCc2ccc(Cl)cc2)CC1`, with -14.6%; and `COC(=O)[C@@]1(Cc2ccc(F)cc2)[C@H]2c3cc(C(=O)N4CCCC4)n(CCc4ccccn4)c3C[C@H]2CN1C(=O)c1ccccc1`, with -64.1%.
Then `O=C(COC(=O)c1ncc(Cl)c(Cl)c1Cl)NC(=O)c1ccccc1`, with 14.9%; and `CCS(=O)(=O)N1CCN(S(=O)(=O)c2ccc(F)cc2)CC1`, with -18.4%; and `COc1ccc(C(C)NC(=O)c2ccc(Cl)cc2)cc1OC` (stereo not drawn), with 0.0898%.
Then `CCn1nc(C)c(CN2CCC(n3nccc3NC(=O)CCCc3ccccc3)CC2)c1C`, with -60.1%; and `N#Cc1c(F)cccc1N1CCN(Cc2ccc3c(c2)OCO3)CC1`, with -81.3%; and `CCOC(=O)CCNC(=O)Nc1cc2nc(C)n(Cc3cccc(Cl)c3)c2nc1C`, with 4.33%.
Regarding `CCN1CCCC1CNC(=O)C(=O)Nc1ccc(OC)cc1` (stereo not drawn), the “hERG current change (%, negative = inhibition) at 10uM” value is -5.95%.
Regarding `COc1cc(OC)cc(C(=O)NC(=S)Nc2cc3oc4ccccc4c3cc2OC)c1`, the “hERG current change (%, negative = inhibition) at 10uM” value is 18.5%.
Then `Cc1ccc(N/C(N)=N/c2nc(CSc3nnc(C)s3)cc(=O)[nH]2)c(C)c1`, with -8.86%; and `CCc1ccc(NC(=O)CSC2=C(C#N)C(c3ccco3)C3=C(CCCC3=O)N2)cc1` (stereo not drawn), with -1.71%.
